From PubChem BioAssay AID720621 (The Scripps Research Institute Molecular Screening Center, 2013)
The other results are listed elsewhere or left out. Values without a mark were called inactive.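 How the source made its calls: active means inhibition above the mean of test compounds lying between the control limits plus 3 SD of those (cut at about 14% in these data); inactive means the rest.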

Target: Fibrinogen beta chain (Homo sapiens) (UniProt P02675)
Test: fibrin DD(E) probe displacement, second cyclic peptide – biochemical, fluorescence polarization, human fibrin, counter-screen for fibrin DD(E)-Tn6 binding project, confirmation (AID 720621);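 further: 0% = median of compound wells and 100% = wells with Aha-Tn7 blocking peptide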
Settings: TRITC-Tn6 fluorescence polarization displacement, at 8.3 µM, stronger effect = higher value

Chain of Fibrinogen beta chain (Homo sapiens) (P02675 whole entry, looked up): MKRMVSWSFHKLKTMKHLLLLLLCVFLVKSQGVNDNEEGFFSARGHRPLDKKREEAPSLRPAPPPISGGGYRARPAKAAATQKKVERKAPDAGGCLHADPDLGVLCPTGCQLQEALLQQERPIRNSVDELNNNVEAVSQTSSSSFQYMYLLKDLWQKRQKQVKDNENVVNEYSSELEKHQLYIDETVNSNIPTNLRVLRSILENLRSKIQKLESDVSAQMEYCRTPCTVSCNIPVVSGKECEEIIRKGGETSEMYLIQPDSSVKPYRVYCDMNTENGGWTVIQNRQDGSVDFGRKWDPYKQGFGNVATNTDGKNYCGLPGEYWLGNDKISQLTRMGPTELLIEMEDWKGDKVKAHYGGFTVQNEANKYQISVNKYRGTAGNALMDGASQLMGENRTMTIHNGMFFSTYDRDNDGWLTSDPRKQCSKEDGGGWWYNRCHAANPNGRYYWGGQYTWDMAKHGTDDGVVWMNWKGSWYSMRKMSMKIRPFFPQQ

Compound	inhibition
Cc1cc(N2CCNC[C@@H]2C)ccc1N1CC[C@H](O)C1	2.02%
COc1ccc2c(c1O)-c1cccc3c1[C@@H](C2)N(C)CC3	-6.45%
